Drawing on PubChem BioAssay AID588477 (NMMLSC, 2011), this text covers outcome for three compounds.

The subject of this test is Ras wt. The test can be described thus: inhibitors of Bodipy-GTP binding across eight GTPases, SAR follow-up, selectivity assay for Cdc42 probe extension project, biochemical, round 1 SAR, Mg buffer, multiplex flow cytometry (AID 588477). Particulars: GST-GTPase beads; series mostly up to 100 µM.

The structures appear in SMILES notation. Calls of active or inactive are those of the source.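 The calls were made as follows: active = valid curve fit with half-effect dose at most 10 µM and total binding change across doses of 30 points or more; inactive = the rest.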

`COc1ccc(C2CC(c3ccccc3)=NN2c2ccc(S(N)(=O)=O)cc2)cc1` (stereo not drawn): the call was inactive.

On to `O=C(C#Cc1ccccc1)c1cccc([N+](=O)[O-])c1`, for which the compound was called inactive.

As to `NS(=O)(=O)c1ccc(N2N=C(c3ccccc3)CC2c2ccccc2)cc1` (stereo not drawn), the result was inactive.
